From PubChem
CR mimetic SO = reduction of superoxide in aged yeast, primary screen, HTS; S. cerevisiae aged cells, superoxide DHE fluorescence; active compounds read low; superoxide response (% of plate mean), % at 10 µM; actives 0.18% (n = 330,000);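 active = superoxide response under a set limit, about three screen SD below normal, cut at about 65% in these data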;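 note: yeast aged for seven days with compound at 30 °C before DHE staining; 100% = average MFI of all compound-treated wells on the plate with controls excluded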
APOBEC3G inh = APOBEC3G DNA deaminase inhibitors, primary screen, biochemical, fluorescence, single-stranded DNA substrate, uHTS; recombinant A3G, ssDNA deamination FAM/TAMRA fluorescence; actives 0.28% (n = 330,000); inhibition, % at 20 µM;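 active = inhibition of at least 40% at 20 µM, with no more than 30% in the related APOBEC3A deaminase screen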;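 note: plate controls were DMSO wells with A3G for no effect and wells lacking A3G enzyme for full effect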
PfM18AAP inh-1 = PfM18AAP inhibitors, malaria aminopeptidase, primary screen, biochemical, QFRET, recombinant enzyme | M18 aspartyl aminopeptidase (Plasmodium falciparum 3D7) | H-Glu-NHMec fluorogenic cleavage | actives 1.2% (n = 290,000) | inhibition, % at 7.35 µM;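 active = inhibition above the campaign mean inhibition over all tested compounds plus 3 SD, cut at about 28% in these data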;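 note: 0% = plate median of test compound wells and 100% = 2 mM ZnCl2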
A3A deaminase = APOBEC3A ssDNA deaminase inhibitors, primary screen, selectivity assay for APOBEC3G inhibitor project, biochemical, FAM/TAMRA oligo cleavage fluorescence. AID 493011, 2011. actives 0.41% (n = 330,000). recombinant A3A, FAM/TAMRA ssDNA deamination fluorescence. DNA dC->dU-editing enzyme APOBEC-3A (Homo sapiens), P31941. inhibition, % at 20 µM;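 active = at least 40% inhibition at 20 µM here, with at most 30% in a related deaminase screen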;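 note: plate controls were A3A with DMSO for no effect and wells lacking A3A enzyme for full effect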
Target sequence (P31941 whole entry, looked up): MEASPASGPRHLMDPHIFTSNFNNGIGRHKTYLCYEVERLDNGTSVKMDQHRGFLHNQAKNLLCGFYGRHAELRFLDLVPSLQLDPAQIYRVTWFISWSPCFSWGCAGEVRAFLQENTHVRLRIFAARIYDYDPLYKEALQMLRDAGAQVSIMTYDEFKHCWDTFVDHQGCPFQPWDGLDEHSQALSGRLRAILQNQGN
ALR H2O2 inh = inhibitors of human ALR sulfhydryl oxidase, primary screen, biochemical, H2O2 detection, HRP-luminol luminescence, single point | FAD-linked sulfhydryl oxidase ALR (Homo sapiens), P55789 | purified ALR, DTT oxidation | inhibition, % (concentration not given with the values) | actives 3.8% (n = 290,000) | AID 485317, 2010;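 active = mean replicate inhibition above about 79%, with every replicate also reaching it, limit read from the data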
Target sequence (P55789 whole entry, looked up): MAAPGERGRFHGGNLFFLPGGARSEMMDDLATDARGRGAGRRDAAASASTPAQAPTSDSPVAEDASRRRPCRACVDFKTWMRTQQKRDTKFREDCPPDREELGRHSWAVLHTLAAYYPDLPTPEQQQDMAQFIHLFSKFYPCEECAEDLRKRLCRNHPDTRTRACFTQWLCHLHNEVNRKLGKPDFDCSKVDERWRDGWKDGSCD
CendR NRP1 mod = modulators of CendR peptide binding to NRP-1, primary screen, biochemical, fluorescence polarization, uHTS. Neuropilin-1 (Homo sapiens), O14786. FAM-RPARPAR peptide binding to NRP-1. inhibition, % at 25 µM. actives 0.85% (n = 360,000);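 active = inhibition or corrected inhibition above about 18%, plus a signal ratio from 0.5 to 1.5, limit read from the data, passing the limit was not always enough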
PfM18AAP inh-2 = PfM18AAP inhibitors, malaria aminopeptidase, confirmation, biochemical, QFRET, recombinant enzyme, triplicate. shares compounds with PfM18AAP inh-1. AID 2170, 2009. H-Glu-NHMec fluorogenic cleavage. inhibition, % at 7.35 µM. actives 28% (n = 2,400);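 active = mean inhibition over replicate wells above the hit cutoff set for the earlier primary screen, cut at about 29% in these data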;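 note: 0% = median of test compound wells and 100% = 2 mM ZnCl2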
CTSL1 counter = cathepsin L1 inhibitors, retest, confirmation, counter-screen for PFM18AAP inhibitor project, biochemical, QFRET, triplicate; 2,400 tested, under 10 active; inhibition, % at 5.96 µM; purified cathepsin L1, Z-Leu-Arg-MCA fluorescence; shares compounds with PfM18AAP inh-1; AID 2178, 2009;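 active = average inhibition across replicates above the hit cutoff set in the earlier primary screen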;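 note: 0% = median of test compound wells and 100% = Z-Phe-Ala-diazomethylketone 1 µM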
* = called active by the depositor; . = not tested or not shown. In the library only some 5.2% were active in any assay of this set; here they are far more common.

SMILES	CR mimetic SO	APOBEC3G inh	PfM18AAP inh-1	A3A deaminase	ALR H2O2 inh	CendR NRP1 mod	PfM18AAP inh-2	CTSL1 counter
CCn1c(/C=C/Nc2ccccc2)[n+](CC)c2ccc(Cl)cc21	88.1	16.2	6.3	29.5	8.4	-11.7	.	.
COc1ccccc1C(CNC(=O)c1ccc(S(=O)(=O)N2CCCCC2)cc1)N(C)C (stereo not given)	106.8	-5.9	.	-3.6	-1.2	16.2	.	.
CCOC(=O)c1ccc(N2CSC3=C(C#N)C(c4cccs4)CC(=O)N3C2)cc1 (stereo not given)	106.9	-5.1	31.9*	-3.4	15.1	-6.1	-8.0	5.7
COc1ccc(/C=N/Nc2nc(C(=O)O)cs2)cc1	103.0	-9.3	33.8*	-4.4	29.8	-16.1	-4.0	-0.1
CCN(CC)c1ccc(/C=N/NC(=S)NC)c(O)c1	95.6	-7.0	41.2*	-2.4	98.0*	-9.2	10.4	11.8
O=C(CN1CCN(S(=O)(=O)c2ccc(Cl)cc2)CC1)c1ccc(O)c(O)c1	109.0	-6.9	69.8*	-3.8	98.8*	-27.3	39.4*	0.0
O=C(NNc1nc2cc3c(cc2s1)OCCO3)c1ccccc1	109.4	-7.4	54.5*	-1.7	43.4	2.9	26.5	0.2
Cc1nnc(N/N=C/c2c(Cl)cccc2Cl)n1N	95.0	-0.3	50.6*	1.1	-16.4	-12.0	-52.3	4.5
COc1cccc(CN(C)C(=O)Cn2cc(C)c(=O)[nH]c2=O)c1	.	.	.	.	.	11.1	.	.
O=C(NC1CCCC1)c1ccc(CS(=O)(=O)Cc2ccccc2Cl)o1	96.4	3.0	-4.4	-2.1	4.0	13.5	.	.
Cc1ccc(C(=O)Nc2nnc(CC(=O)N/N=C/c3ccc(O)c(O)c3)s2)cc1	105.8	9.9	55.6*	4.5	62.4	-17.5	50.5*	4.5
COc1cc(/C=N/NC(=O)CC#N)cc(Br)c1O	91.8	-3.1	56.8*	-0.1	11.7	-3.8	-15.5	-0.4
CC1CCCC(C)N1/N=C/c1ccc(O)c(O)c1 (stereo not given)	89.4	-3.0	64.1*	0.0	98.6*	5.3	46.4*	0.7
COc1ccccc1-n1c(CNC(=O)c2cccs2)n[nH]c1=S	99.7	0.4	36.5*	-2.8	38.7	4.4	-10.5	-7.1
COc1cccc(NC(=O)c2cc3cccc(OC)c3o/c2=N\O)c1	83.1	-2.1	50.8*	-3.5	51.6	.	17.4	-0.7
CCOC(=O)C1=C(CS(=O)(=O)c2ccc(F)cc2)NC(=O)NC1c1ccc(O)c(O)c1 (stereo not given)	94.3	-3.4	79.1*	-1.7	30.2	4.4	62.4*	-9.3
CC1=C(C(=O)OCc2ccccc2)N2C(=O)[C@@H](NC(=O)COc3ccccc3)[C@H]2SC1	107.3	-10.5	1.6	-6.6	5.2	-9.6	.	.
CCN1C(C)=C(C)S/C1=C1\SC(=S)N(N)C1=O	97.7	0.9	75.5*	1.0	.	5.6	-19.9	1.5
CC1=NNC(=O)/C1=C\c1cn(-c2ccccc2)nc1-c1ccc(F)cc1	.	.	38.9*	.	.	-2.0	64.1*	-0.1
CN(/N=C\c1ccc(O)c(O)c1)c1nc(-c2ccccc2)cc(-c2ccccc2)n1	104.6	-4.6	50.1*	-2.1	51.0	4.7	24.2	-2.6
CN1C(=O)C(=O)N(c2cccc(C(F)(F)F)c2)C1=O	103.8	-4.3	.	-0.6	1.5	18.2	.	.
Cc1ccn2cc(-c3ccc(O)c(O)c3)nc2c1	92.8	-10.6	71.5*	-4.5	99.0*	11.1	51.3*	-7.7
CC(C)(C)n1nnnc1C(c1cccs1)N1CCN(c2ccccc2)CC1 (stereo not given)	105.7	-7.5	-5.1	-5.4	.	-7.9	.	.
C/C(=N\Nc1cccc(C(=O)O)c1)c1ccc(Cl)s1	153.7	-7.5	40.7*	17.7	98.3*	-25.0	-45.9	-0.9
O=C(Nc1cccc(C(=O)N2CCCCC2)c1)c1ccc(Cl)cc1	79.9	-4.0	-10.4	-0.3	0.5	-16.7	.	.
SMILES	CR mimetic SO	APOBEC3G inh	PfM18AAP inh-1	A3A deaminase	ALR H2O2 inh	CendR NRP1 mod	PfM18AAP inh-2	CTSL1 counter
Cn1cccc1/C=N/n1cnnc1	119.7	-5.3	3.3	1.5	-19.6	14.4	.	.
O=C(CSc1ncn[nH]1)N1N=C2/C(=C/c3ccco3)CCCC2C1c1ccco1 (stereo not given)	82.0	-5.8	36.2*	1.9	-6.7	-9.5	1.4	1.4
COc1cc(Cl)c(C)cc1NC(=O)CN1CCN(C(=O)c2cccs2)CC1	.	.	.	.	.	-11.7	.	.
CCNC(=O)C1(C)CCN(Cc2ccc(C(F)(F)F)cc2)C1 (stereo not given)	.	.	.	.	.	10.0	.	.
COc1ccccc1C1C2=C(N=c3s/c(=C/c4cccc(OCC(=O)O)c4)c(=O)n31)c1ccccc1CC2 (stereo not given)	96.8	.	36.5*	.	-44.6	-32.9	-33.5	-2.2
O=C(Nc1cccnc1)c1cc(F)c(F)cc1Cl	92.4	-2.4	0.3	1.3	-1.0	10.2	.	.
O=C(NCc1cccc(Cl)c1)c1cccc(S(=O)(=O)N2CCCCC2)c1	104.0	-0.8	.	5.9	-0.3	11.2	.	.
Cc1noc(C)c1COC(=O)CCOc1ccccc1	104.8	-5.2	-2.1	-2.5	3.0	13.3	.	.
Cc1cccc(NC(=S)Nn2cnnc2)c1C	96.1	1.1	71.6*	-3.5	4.3	-106.5	68.9*	-0.1
CCN1CCN(C2=C(NS(=O)(=O)c3ccc(Br)cc3)C(=O)c3ccccc3C2=O)CC1	210.5	8.4	20.1	3.8	-6.2	22.1	.	.
Cc1ccc(C#N)c(SCc2nnc(-c3ccc(Cl)cc3)o2)n1	103.3	-3.6	1.2	2.4	-19.8	-5.9	.	.
O=c1c(-c2ccc([N+](=O)[O-])cc2)coc2c(O)c(O)ccc12	97.4	-7.9	45.4*	-3.7	9.5	-45.3	25.2	-1.8
COCCNC(=S)NNc1ccccc1[N+](=O)[O-]	99.1	-5.7	61.2*	0.7	11.1	4.6	60.8*	3.1
